Reference: the supplement of paper PMC6607015
Where a name gives a salt, the structure may show the parent alone.

Tests used:
Conditions in all cases: compound concentration in added solution (µM; 5 µl added to 20 µl cells): 10; 18 h
A431 [1] = assay: LBPA endosome anti-LBPA integrated intensity (sum per cell), Z-score; higher = more LBPA staining
In short: (§1)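 Each value is a Z-score normalised in AcuityXpress from per-cell integrated LBPA or filipin intensity, taken over the whole cell or within LBPA endosomes. Duplicate 384-well imaging plates held 5 µl of 10 µM compound solution, onto which 3,500 HeLa MZ or A431 cells in 20 µl were seeded per well. After 18 h the cells were fixed in 4% PFA, stained with 6C4 anti-LBPA antibody, filipin, propidium iodide and CellTracker green, imaged four times per well at 20× and segmented in MetaXpress.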

HeLa MZ [2] = assay: as above
In short: as §1

A431 [3] = assay: whole-cell filipin (free cholesterol) integrated intensity, Z-score; higher = more cholesterol staining
In short: as §1

HeLa MZ [4] = assay: as above
In short: as §1

A431 [5] = assay: filipin (cholesterol) integrated intensity within LBPA endosomes, Z-score; higher = more cholesterol in LBPA endosomes
In short: as §1

HeLa MZ [6] = assay: as above
In short: as §1

| Compound | LBPA endosome anti-LBPA integrated intensity (z-score) (A431 [1]) | LBPA endosome anti-LBPA integrated intensity (z-score) (HeLa MZ [2]) | whole-cell filipin (z-score) (A431 [3]) | whole-cell filipin (z-score) (HeLa MZ [4]) | filipin (z-score) (A431 [5]) | filipin (z-score) (HeLa MZ [6]) |
| --- | --- | --- | --- | --- | --- | --- |
| c1ccc2[nH]c(-c3cscn3)nc2c1 [Tiabendazole] | -0.626 | -1.01 | -0.678 | -0.558 | -0.54 | -0.645 |
| C[N+]1(C)CCC(=C(c2ccccc2)c2ccccc2)CC1 [Diphemanil methylsulfate] | -0.603 | -1.21 | -0.868 | -0.964 | -0.428 | -0.688 |
| CC(C)(C)NC[C@H](O)COc1cccc2c1CCCC2=O [(-) -Levobunolol hydrochloride] | -0.264 | 1.1 | -0.125 | -0.19 | -0.327 | 0.118 |
| CC(C)C(=O)Nc1ccc([N+](=O)[O-])c(C(F)(F)F)c1 [Flutamide] | -0.32 | 0.353 | -0.407 | -0.0656 | -0.384 | -0.392 |
| CC(=O)OCC(=O)[C@@]12OC3(CCCC3)O[C@@H]1C[C@H]1[C@@H]3CCC4=CC(=O)C=C[C@]4(C)[C@@]3(F)[C@@H](O)C[C@@]12C [Amcinonide] | -0.0445 | 0.215 | 0.476 | 0.977 | -0.0127 | 0.16 |
| NC12CC3CC(CC(C3)C1)C2 [Adamantamine fumarate] | -0.644 | -1.51 | -0.89 | -0.605 | -0.499 | -0.616 |
| Cc1ncc([N+](=O)[O-])n1CCO [Metronidazole] | -0.639 | -1.28 | -1.11 | -0.583 | -0.459 | -0.544 |
| NC(=O)OCC(O)COc1ccc(Cl)cc1 (centres undefined) [Chlorphensin carbamate] | -0.6 | -2.23 | -1.05 | -0.894 | -0.514 | -0.697 |
| CCCNC(C)C(=O)Nc1c(C)csc1C(=O)OC (centres undefined) [Articaine hydrochloride] | -0.511 | -1.09 | -0.0579 | -0.354 | -0.492 | -0.461 |
| CC(=O)c1ccc(S(=O)(=O)NC(=O)NC2CCCCC2)cc1 [Acetohexamide] | -0.506 | -0.393 | -0.763 | -0.947 | -0.604 | -0.673 |
| C[C@H]1c2cccc(O)c2C(=O)C2=C(O)[C@]3(O)C(=O)C(C(N)=O)=C(O)[C@@H](N(C)C)[C@@H]3[C@@H](O)[C@@H]21 [Doxycycline hydrochloride] | -0.633 | -1.71 | -0.0102 | -0.552 | -0.531 | -0.743 |
| COCCOC(=O)C1=C(C)NC(C)=C(C(=O)OC/C=C/c2ccccc2)C1c1cccc([N+](=O)[O-])c1 (centres undefined) [Cilnidipine] | 0.601 | 0.589 | 1.38 | -0.377 | 0.591 | 0.579 |
| C[C@]12CCC(=O)C=C1C=C[C@@H]1[C@@H]2CC[C@@]2(C)[C@H]1CC[C@@]21CCC(=O)O1 [Canrenone] | -0.209 | 1.1 | 0.452 | 1.37 | -0.0815 | 0.168 |
| CC(=O)OCC(=O)[C@@]12N=C(C)O[C@@H]1C[C@H]1[C@@H]3CCC4=CC(=O)C=C[C@]4(C)[C@H]3[C@@H](O)C[C@@]12C [Deflazacort] | -0.192 | 0.385 | 0.137 | 0.444 | -0.208 | -0.207 |
| NCCc1cc[nH]n1 [Betazole hydrochloride] | -0.528 | 0.0261 | -0.472 | -0.657 | -0.476 | -0.51 |
| O=C1C(O)=C([C@H]2CC[C@H](c3ccc(Cl)cc3)CC2)C(=O)c2ccccc21 [Atovaquone] | -0.63 | -0.824 | -0.408 | -0.361 | -0.555 | -0.654 |
| CCOC(=O)C(C)(C)Oc1ccc(Cl)cc1 [Clofibrate] | -0.34 | -0.523 | -0.116 | -0.429 | -0.352 | -0.657 |
| CC[N+](CC)(CC(=O)Nc1c(C)cccc1C)Cc1ccccc1 [Denatonium benzoate] | -0.32 | -0.985 | -0.241 | -0.0671 | -0.379 | -0.548 |
| Cc1c(NC(C)C)c(=O)n(-c2ccccc2)n1C [Isopyrin hydrochloride] | -0.574 | -1.29 | -0.495 | -0.424 | -0.515 | -0.531 |
| NCCCC[C@H](N[C@@H](CCc1ccccc1)C(=O)O)C(=O)N1CCC[C@H]1C(=O)O [Lisinopril] | -0.555 | -0.949 | -0.886 | -0.862 | -0.636 | -0.71 |

| Compound | LBPA endosome anti-LBPA integrated intensity (z-score) (A431 [1]) | LBPA endosome anti-LBPA integrated intensity (z-score) (HeLa MZ [2]) | whole-cell filipin (z-score) (A431 [3]) | whole-cell filipin (z-score) (HeLa MZ [4]) | filipin (z-score) (A431 [5]) | filipin (z-score) (HeLa MZ [6]) |
| --- | --- | --- | --- | --- | --- | --- |
| COc1ccc(NS(=O)(=O)c2ccc(N)cc2)nn1 [Sulfamethoxypyridazine] | -0.55 | -1.31 | -0.449 | -0.237 | -0.455 | -0.522 |
| N[C@@H](C(=O)N[C@@H]1C(=O)N2C(C(=O)O)=C(Cl)CS[C@H]12)c1ccccc1 [Cefaclor hydrate] | -0.551 | -0.828 | -0.722 | -0.368 | -0.522 | -0.558 |
| COc1cc(NS(=O)(=O)c2ccc(N)cc2)nc(OC)n1 [Sulfadimethoxine] | -0.522 | -0.857 | -0.62 | 0.132 | -0.482 | -0.404 |
| COc1cc(NS(=O)(=O)c2ccc(N)cc2)ncn1 [Sulfamonomethoxine] | -0.448 | 0.107 | -0.452 | 0.0403 | -0.378 | -0.344 |
| CC(=O)Nc1ccc(O)cc1 [Acetaminophen] | -0.388 | 0.0073 | -0.156 | -0.518 | -0.48 | -0.412 |
| COC(=O)C1=C(C)NC(C)=C(C(=O)OC(C)C)C1c1cccc2nonc12 (centres undefined) [Isradipine] | -0.123 | 0.656 | 0.258 | -0.179 | -0.13 | -0.161 |
| C[C@H](CCC(=O)O)[C@H]1CC[C@H]2[C@@H]3CC[C@@H]4C[C@H](O)CC[C@]4(C)[C@H]3CC[C@]12C [Lithocholic acid] | -0.507 | -0.5 | -0.232 | 0.929 | -0.446 | -0.289 |
| CN1CCCN=C1/C=C/c1cccc(O)c1 [Oxantel pamoate] | -0.563 | -0.852 | -0.857 | -0.729 | -0.5 | -0.659 |
| CCCCOc1cc(C(=O)OCCN(CC)CC)ccc1N [Benoxinate hydrochloride] | 1.79 | 1.63 | 0.624 | -0.0981 | 0.826 | 0.624 |
| CC(=O)OCC(=O)[C@@]1(OC(C)=O)[C@@H](C)C[C@H]2[C@@H]3C[C@H](F)C4=CC(=O)C=C[C@]4(C)[C@@]3(F)[C@@H](O)C[C@@]21C [Diflorasone Diacetate] | -0.283 | -0.262 | -0.254 | -0.816 | -0.354 | -0.539 |
| Cn1c(=O)c2c(ncn2C)n(C)c1=O [Caffeine] | -0.331 | -0.197 | -0.0359 | 0.547 | -0.318 | -0.108 |
| C[n+]1ccccc1/C=N/O [Pralidoxime chloride] | -0.559 | -0.678 | -0.432 | -0.212 | -0.503 | -0.574 |
| CCCCOc1ccc(C(=O)CCN2CCCCC2)cc1 [Dyclonine hydrochloride] | 0.717 | 0.215 | 0.502 | -0.794 | 0.482 | -0.156 |
| Cc1onc(-c2c(Cl)cccc2Cl)c1C(=O)N[C@@H]1C(=O)N2[C@@H]1SC(C)(C)[C@@H]2C(=O)O [Dicloxacillin sodium salt hydrate] | -0.319 | -0.38 | -0.616 | -0.567 | -0.395 | -0.582 |
| COc1ccc2[nH]c([S+]([O-])Cc3ncc(C)c(OC)c3C)nc2c1 (centres undefined) [Omeprazole] | -0.534 | -0.664 | -0.421 | -0.0929 | -0.508 | -0.373 |
| Nc1nc(F)nc2c1ncn2[C@@H]1O[C@H](CO)[C@@H](O)[C@@H]1O [Fludarabine] | -0.338 | 1.27 | 0.904 | 1.82 | -0.372 | -0.595 |
| CN(C)[C@@H]1C(O)=C(C(N)=O)C(=O)[C@@]2(O)C(O)=C3C(=O)c4c(O)cccc4[C@@](C)(O)[C@H]3C[C@@H]12 [Tetracycline hydrochloride] | -0.508 | 0.0873 | -0.872 | -0.867 | -0.521 | -0.698 |
| Clc1ccc(C(Cn2ccnc2)OCc2csc3c(Cl)cccc23)c(Cl)c1 (centres undefined) [Sertaconazole nitrate] | -0.364 | 1.08 | 0.486 | 1.1 | -0.139 | 0.708 |
| C=C1/C(=C\C=C2/CCC[C@]3(C)[C@@H]([C@H](C)/C=C/[C@@H](O)C4CC4)CC[C@@H]23)C[C@@H](O)C[C@@H]1O [Calcipotriene] | 0.563 | 1.43 | 0.734 | 0.316 | 0.659 | 0.179 |
